Measured values from PubChem BioAssay (EPA / NIEHS).
Records with an inconclusive call do not appear. Active and inactive are the calls of the source. How the source made its calls, unless noted: active means hit-call score of the fitted dose curve at least 0.9, where 1 is the maximum; inactive means score below 0.9.

Columns and labels:
[1] = ATG_BRE_CIS: Attagene CIS-FACTORIAL HepG2 Assay for human Bone Morphogenetic Protein (BMP) Response Element (BRE) (AID 2282933); conditions: HepG2 BMP response element reporter, Attagene transcription factor profiling; actives raise or lower the signal
How it was run: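 Gain- or loss-of-signal was derived by bidirectional fitting against DMSO controls. The signal came from reporter mRNA, measured by RT-PCR and capillary electrophoresis, in HepG2 cells transiently carrying multiple reporter units and dosed for 24 h.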

[2] = ATG_E_Box_CIS: Attagene CIS-FACTORIAL HepG2 Assay for human Enhancer Box (E-box) (AID 2282936); conditions: HepG2 E-box cis-reporter transcription, actives raise or lower the signal
How it was run: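 First, HepG2 cells receive multiple cis-regulated reporter constructs by transient transfection. Next, chemicals are applied for 24 h. Finally, reporter mRNA is quantified via RT-PCR and capillary electrophoresis, with DMSO as baseline.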

[3] = ATG_GRE_CIS: Attagene CIS-FACTORIAL HepG2 Assay for human Glucocorticoid Response Elements (GRE) (AID 2282947); conditions: HepG2 GRE cis-reporter, Attagene multiplex mRNA; actives raise or lower the signal
How it was run: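 Endogenous transcription factor activity is read through cis-element reporter constructs transiently transfected into HepG2 cells. After 24 h treatment, labelled RT-PCR products are resolved by capillary electrophoresis; DMSO sets baseline for bidirectional curve fitting.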

[4] = ATG_PPRE_CIS: Attagene CIS-FACTORIAL HepG2 Assay for human Peroxisome Proliferator-activated Response Element (PPRE) (AID 2282958); conditions: HepG2 PPRE cis-element reporter, Attagene transcription factor profiling; actives raise or lower the signal
How it was run: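 Cells are first transfected transiently with the multiplexed reporter library, then dosed for 24 h. Total RNA is reverse-transcribed, amplified, fluorescently end-labeled and HpaI-cut before capillary electrophoresis; activity is fitted bidirectionally against DMSO controls.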

[5] = ATG_SREBP_CIS: Attagene CIS-FACTORIAL HepG2 Assay for human Sterol Regulatory Element Binding (SREBP) (AID 2282962); conditions: HepG2 Attagene cis-factorial SREBP reporter, mRNA; actives raise or lower the signal
How it was run: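 Transfected HepG2 (cis-regulated reporter library, endogenous TFs) → compound 24 h → total RNA → oligo(dT) RT → reporter-specific PCR → FAM primer extension, HpaI cut → CE fluorescence. Fit bidirectional vs DMSO.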

[6] = target: X-box-binding protein 1 (Homo sapiens) (UniProt P17861); assay: ATG_Xbp1_CIS: Attagene CIS-FACTORIAL HepG2 Assay for human X-box Binding Protein 1 (XBP1) (AID 2282972); conditions: HepG2 XBP1 cis-element reporter, Attagene multiplex; actives raise or lower the signal
How it was run: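 HepG2, transient MRTU transfection (cis-promoter driven), 24 h compound exposure. Total RNA → oligo(dT) RT → PCR → 6-FAM labeling → HpaI cut → CE. Bidirectional fit vs DMSO.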

[7] = ATG_M_06_TRANS: Attagene TRANS-FACTORIAL HepG2 Assay for M06 Transcription Factor (Internal Marker) (AID 2282983; active means hit-call score of the fitted dose curve at least 0.9, where 1 is the maximum;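 further: reporter transcript level by RT-PCR then capillary electrophoresis fluorescence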); conditions: HepG2 Attagene TRANS M06 internal marker reporter
How it was run: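 Cells: HepG2, transient multi-reporter transfection. Exposure: 24 h. Detection: RT-PCR, 6-FAM labelling, HpaI digestion (2 h, 37 °C), capillary electrophoresis. Baseline: DMSO.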

[8] = target: Nuclear respiratory factor 1 (Homo sapiens) (UniProt Q16656); assay: ATG_NRF1_CIS: Attagene CIS-FACTORIAL HepG2 Assay for human Nuclear Respiratory Factor 1 (NRF1) Orphan Gene (AID 2282987); conditions: HepG2 NRF1 cis-element reporter, Attagene multiplex; actives raise or lower the signal
How it was run: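 Fluorescence intensity of labelled reporter cDNA fragments, resolved by capillary electrophoresis, served as readout for NRF1 cis-element activity. Transiently transfected HepG2 cells were dosed for 24 hours; activity in either direction was fitted against DMSO negative control.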

[9] = ATG_NFI_CIS: Attagene CIS-FACTORIAL HepG2 Assay for human Nuclear Factor I (NFI) (AID 2282989); conditions: HepG2 cis-regulatory reporter, NFI response element transcription; actives raise or lower the signal
How it was run: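 After transient transfection of HepG2 with cis-promoter reporter constructs and 24 h dosing, RNA is reverse-transcribed, amplified, 6-FAM end-labelled and HpaI-digested before capillary analysis. Bidirectional curve fitting against DMSO.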

[10] = target: Peroxisome proliferator-activated receptor gamma (Homo sapiens) (UniProt P37231); assay: ATG_PPARg_TRANS: Attagene TRANS-FACTORIAL HepG2 Assay for human Peroxisome Proliferator-activated Receptor-gamma (PPARg) (AID 2283007; active means hit-call score of the fitted dose curve at least 0.9, where 1 is the maximum)
How it was run: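 A TRANS-format multiplexed reporter assay measures activity of an exogenous chimeric NR-Gal4 protein in HepG2 cells. After 24 h of chemical exposure, reporter transcripts are amplified, fluorescently labelled and sized by capillary electrophoresis, with gain of signal scored against DMSO.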

[11] = target: Nuclear receptor subfamily 1 group I member 2 (Homo sapiens) (UniProt O75469); assay: ATG_PXR_TRANS: Attagene TRANS-FACTORIAL HepG2 Assay for human Pregnane X Receptor (PXR) (AID 2283008; active means hit-call score of the fitted dose curve at least 0.9, where 1 is the maximum)
How it was run: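 Read-out is fluorescence of labelled reporter cDNA fragments separated by capillary electrophoresis after RT-PCR and HpaI digestion. Source: HepG2 cells carrying PXR-GAL4/UAS reporter constructs, treated 24 h; activity fitted upward relative to DMSO.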

[12] = target: Retinoic acid receptor RXR-alpha (Homo sapiens) (UniProt P19793); assay: ATG_RXRa_TRANS: Attagene TRANS-FACTORIAL HepG2 Assay for human Retinoid X Receptor alpha (RXRa) (AID 2283012; active means hit-call score of the fitted dose curve at least 0.9, where 1 is the maximum)
How it was run: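 Cells (HepG2) carried transiently transfected GAL4-responsive reporter units. Following a 24 h chemical incubation, reporter mRNA induction was read via RT-PCR fragment analysis; DMSO served as negative control and baseline.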

[13] = target: Cellular tumor antigen p53 (Homo sapiens) (UniProt P04637); assay: TOX21_p53_BLA_p3_ratio: Tox21 HCT-116 p53 Agonism Beta-lactamase Assay, Ratio, Phase 3 (AID 2283596; active means hit-call score of the fitted dose curve at least 0.9, where 1 is the maximum)
How it was run: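 HCT116 p53-bla cells (4000/well) given compound in DMSO (217-fold dilution) after 5 h, incubated 16 h at 37C. CCF4-AM substrate 2 h at room temperature; 460/530 nm emission ratio, gain fitted against DMSO.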

[14] = target: Cellular tumor antigen p53 (Homo sapiens) (UniProt P04637); assay: TOX21_p53_BLA_p5_ratio: Tox21 HCT-116 p53 Agonism Beta-lactamase Assay, Ratio, Phase 5 (AID 2283599; active means hit-call score of the fitted dose curve at least 0.9, where 1 is the maximum)
How it was run: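 HCT-116 p53-bla cells (4000/well) plated 5 h, dosed with compound (217-fold DMSO dilution) for 16 h at 37 C; CCF4-AM substrate 2 h at room temperature. Activity is the 460/530 nm emission ratio (405 nm excitation), fitted in gain-of-signal direction versus DMSO.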

[15] = target: Cellular tumor antigen p53 (Homo sapiens) (UniProt P04637); assay: TOX21_p53_BLA_p4_ratio: Tox21 HCT-116 p53 Agonism Beta-lactamase Assay, Ratio, Phase 4 (AID 2283601; active means hit-call score of the fitted dose curve at least 0.9, where 1 is the maximum)
How it was run: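 HCT-116 p53 beta-lactamase reporter cells (4000/well) preincubated 5 h, then compound (217-fold dilution of DMSO stock) for 16 h at 37C. CCF4-AM substrate added 2 h at room temperature; 460/530 nm emission ratio fitted upward versus DMSO.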

[16] = ATG_FoxO_CIS: Attagene CIS-FACTORIAL HepG2 Assay for human Forkhead box O (FoxO) (AID 2282943); conditions: HepG2 Attagene cis-reporter, FoxO element, mRNA; actives raise or lower the signal
How it was run: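 Transfected HepG2 reporter cells exposed to test chemical for 24 h; reporter RNA measured by reverse transcription, PCR and fluorescent capillary electrophoresis; curves fitted for increases and decreases against DMSO.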

[17] = ATG_PBREM_CIS: Attagene CIS-FACTORIAL HepG2 Assay for human Phenobarbital-responsive Enhancer Module (PBREM) (AID 2282955); conditions: HepG2 PBREM cis-reporter, Attagene multiplexed transcription; actives raise or lower the signal
How it was run: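 Fluorescence of labelled reporter cDNA fragments, resolved by capillary electrophoresis, gives mRNA induction in transfected HepG2 cells treated for 24 h; DMSO serves as negative control and baseline.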

[18] = ATG_Sox_CIS: Attagene CIS-FACTORIAL HepG2 Assay for human SRY-box transcription factor (SOX) (AID 2282960); conditions: HepG2 Attagene cis-factorial SOX reporter, mRNA; actives raise or lower the signal
How it was run: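 Transient MRTU transfection of HepG2; 24 h compound incubation; TriZol RNA, oligo(dT) RT, PCR, 6-FAM primer extension, HpaI cut, CE. Bidirectional fit, DMSO = baseline.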

[19] = target: Hepatocyte nuclear factor 4-alpha (Homo sapiens) (UniProt P41235); assay: ATG_HNF4a_TRANS: Attagene TRANS-FACTORIAL HepG2 Assay for human Hepatocyte Nuclear Factor 4 alpha (HNF4a) (AID 2282982; active means hit-call score of the fitted dose curve at least 0.9, where 1 is the maximum); conditions: HepG2 HNF4a transactivation reporter, mRNA readout
How it was run: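 Gain-of-signal mRNA induction, relative to DMSO vehicle, was read after 24 h compound treatment of HepG2 cells bearing transfected GAL4-UAS reporters. Detection used RT-PCR, 6-FAM primer extension and capillary electrophoresis.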

[20] = target: human Retinoid X Receptor beta (RXRb), RXRB (gene 6257) (UniProt P28702); assay: ATG_RXRb_TRANS: Attagene TRANS-FACTORIAL HepG2 Assay for human Retinoid X Receptor beta (RXRb) (AID 2283013; active means hit-call score of the fitted dose curve at least 0.9, where 1 is the maximum)
How it was run: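 Multiplexed TRANS reporter assay in HepG2; 24 h dosing; reporter mRNA by RT-PCR/CE fluorescence; gain-of-signal relative to DMSO.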

Measured: AC50

Chain of Cellular tumor antigen p53 (Homo sapiens) (P04637 whole entry, looked up): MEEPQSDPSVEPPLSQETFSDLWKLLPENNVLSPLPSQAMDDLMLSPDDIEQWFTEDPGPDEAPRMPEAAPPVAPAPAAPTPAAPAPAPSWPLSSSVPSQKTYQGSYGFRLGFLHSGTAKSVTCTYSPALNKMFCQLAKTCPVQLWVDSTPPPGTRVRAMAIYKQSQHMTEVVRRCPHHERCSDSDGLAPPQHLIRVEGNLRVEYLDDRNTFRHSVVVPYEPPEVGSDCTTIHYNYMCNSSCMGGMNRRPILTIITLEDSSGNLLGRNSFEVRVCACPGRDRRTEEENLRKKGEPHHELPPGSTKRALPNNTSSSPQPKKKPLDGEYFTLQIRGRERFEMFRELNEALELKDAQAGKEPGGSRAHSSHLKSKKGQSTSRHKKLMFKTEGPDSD
Chain of Retinoic acid receptor RXR-alpha (Homo sapiens) (P19793 whole entry, looked up, the tested form may be a part): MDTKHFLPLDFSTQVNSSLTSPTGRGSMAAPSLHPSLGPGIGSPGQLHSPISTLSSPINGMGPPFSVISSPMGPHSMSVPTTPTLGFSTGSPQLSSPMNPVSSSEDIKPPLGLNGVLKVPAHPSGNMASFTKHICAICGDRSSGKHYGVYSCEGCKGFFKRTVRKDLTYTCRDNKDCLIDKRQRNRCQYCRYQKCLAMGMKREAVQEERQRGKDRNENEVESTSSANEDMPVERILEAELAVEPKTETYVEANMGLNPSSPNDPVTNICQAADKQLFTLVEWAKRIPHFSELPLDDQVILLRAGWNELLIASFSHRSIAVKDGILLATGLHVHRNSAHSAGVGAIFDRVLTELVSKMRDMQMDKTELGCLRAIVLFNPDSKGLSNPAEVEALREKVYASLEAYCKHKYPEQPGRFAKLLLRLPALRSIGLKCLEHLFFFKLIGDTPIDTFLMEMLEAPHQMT
Chain of Hepatocyte nuclear factor 4-alpha (Homo sapiens) (P41235 whole entry, looked up, the tested form may be a part): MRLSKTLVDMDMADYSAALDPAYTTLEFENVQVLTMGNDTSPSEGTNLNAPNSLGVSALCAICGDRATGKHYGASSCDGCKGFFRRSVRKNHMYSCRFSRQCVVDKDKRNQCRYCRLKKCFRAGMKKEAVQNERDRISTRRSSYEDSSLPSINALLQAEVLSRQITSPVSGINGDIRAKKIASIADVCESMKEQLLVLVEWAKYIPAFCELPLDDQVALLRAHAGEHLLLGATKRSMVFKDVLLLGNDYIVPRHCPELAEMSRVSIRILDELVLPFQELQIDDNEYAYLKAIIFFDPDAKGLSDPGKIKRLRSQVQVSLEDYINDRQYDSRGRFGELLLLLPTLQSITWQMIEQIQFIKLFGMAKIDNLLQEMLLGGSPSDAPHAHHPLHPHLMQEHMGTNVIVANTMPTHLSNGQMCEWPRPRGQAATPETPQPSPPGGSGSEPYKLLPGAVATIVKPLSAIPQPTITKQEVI
Chain of Nuclear respiratory factor 1 (Homo sapiens) (Q16656 whole entry, looked up, the tested form may be a part): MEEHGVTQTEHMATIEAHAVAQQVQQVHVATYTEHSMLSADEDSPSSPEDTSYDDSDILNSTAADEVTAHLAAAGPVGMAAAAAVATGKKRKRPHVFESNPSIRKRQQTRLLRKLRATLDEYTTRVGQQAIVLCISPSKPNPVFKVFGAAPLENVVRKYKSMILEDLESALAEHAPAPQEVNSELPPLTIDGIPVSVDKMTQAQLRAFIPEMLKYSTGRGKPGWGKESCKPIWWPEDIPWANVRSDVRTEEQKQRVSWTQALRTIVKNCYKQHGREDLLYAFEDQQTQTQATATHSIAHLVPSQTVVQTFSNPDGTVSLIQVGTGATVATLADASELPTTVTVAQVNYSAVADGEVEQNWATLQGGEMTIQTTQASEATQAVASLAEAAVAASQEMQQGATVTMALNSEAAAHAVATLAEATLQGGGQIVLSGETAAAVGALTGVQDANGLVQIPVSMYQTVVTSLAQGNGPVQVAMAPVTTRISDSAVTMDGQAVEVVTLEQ
Chain of Peroxisome proliferator-activated receptor gamma (Homo sapiens) (P37231 whole entry, looked up, the tested form may be a part): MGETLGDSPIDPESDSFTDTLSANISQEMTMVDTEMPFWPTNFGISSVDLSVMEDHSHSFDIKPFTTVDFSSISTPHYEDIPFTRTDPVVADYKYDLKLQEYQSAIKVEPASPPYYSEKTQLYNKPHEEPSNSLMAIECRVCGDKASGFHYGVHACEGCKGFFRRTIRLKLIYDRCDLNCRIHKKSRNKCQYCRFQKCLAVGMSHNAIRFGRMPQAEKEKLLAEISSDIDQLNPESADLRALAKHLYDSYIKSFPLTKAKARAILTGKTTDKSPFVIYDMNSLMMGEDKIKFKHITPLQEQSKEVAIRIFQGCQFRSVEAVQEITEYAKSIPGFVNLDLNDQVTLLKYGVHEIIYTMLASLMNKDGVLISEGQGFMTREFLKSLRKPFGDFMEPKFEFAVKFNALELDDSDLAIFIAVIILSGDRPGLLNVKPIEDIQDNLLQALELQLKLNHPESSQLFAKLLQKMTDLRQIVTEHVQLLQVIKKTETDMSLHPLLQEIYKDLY
Chain of X-box-binding protein 1 (Homo sapiens) (P17861 whole entry, looked up): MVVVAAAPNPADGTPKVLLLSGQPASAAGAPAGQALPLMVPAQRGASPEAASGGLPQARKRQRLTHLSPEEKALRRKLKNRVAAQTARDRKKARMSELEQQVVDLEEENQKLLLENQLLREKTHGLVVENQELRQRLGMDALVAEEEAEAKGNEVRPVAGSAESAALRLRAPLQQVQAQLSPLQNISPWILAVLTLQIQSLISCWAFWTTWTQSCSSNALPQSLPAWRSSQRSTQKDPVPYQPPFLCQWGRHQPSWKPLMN
Chain of human Retinoid X Receptor beta (RXRb), RXRB (gene 6257) (P28702 whole entry, looked up): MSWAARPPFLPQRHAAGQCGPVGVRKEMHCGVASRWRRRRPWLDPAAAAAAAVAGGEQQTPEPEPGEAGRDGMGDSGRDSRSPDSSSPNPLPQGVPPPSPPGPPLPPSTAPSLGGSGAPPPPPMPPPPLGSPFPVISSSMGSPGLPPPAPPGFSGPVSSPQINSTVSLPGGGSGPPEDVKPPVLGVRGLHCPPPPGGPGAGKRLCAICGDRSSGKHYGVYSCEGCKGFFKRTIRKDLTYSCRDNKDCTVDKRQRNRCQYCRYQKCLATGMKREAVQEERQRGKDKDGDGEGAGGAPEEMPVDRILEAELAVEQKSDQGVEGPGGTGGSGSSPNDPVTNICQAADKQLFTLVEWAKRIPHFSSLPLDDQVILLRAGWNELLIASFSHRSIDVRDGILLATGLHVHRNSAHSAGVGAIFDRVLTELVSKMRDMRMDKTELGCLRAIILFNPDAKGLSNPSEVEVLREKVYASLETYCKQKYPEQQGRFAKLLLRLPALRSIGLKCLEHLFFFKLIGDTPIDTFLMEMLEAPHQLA
Chain of Nuclear receptor subfamily 1 group I member 2 (Homo sapiens) (O75469 whole entry, looked up, the tested form may be a part): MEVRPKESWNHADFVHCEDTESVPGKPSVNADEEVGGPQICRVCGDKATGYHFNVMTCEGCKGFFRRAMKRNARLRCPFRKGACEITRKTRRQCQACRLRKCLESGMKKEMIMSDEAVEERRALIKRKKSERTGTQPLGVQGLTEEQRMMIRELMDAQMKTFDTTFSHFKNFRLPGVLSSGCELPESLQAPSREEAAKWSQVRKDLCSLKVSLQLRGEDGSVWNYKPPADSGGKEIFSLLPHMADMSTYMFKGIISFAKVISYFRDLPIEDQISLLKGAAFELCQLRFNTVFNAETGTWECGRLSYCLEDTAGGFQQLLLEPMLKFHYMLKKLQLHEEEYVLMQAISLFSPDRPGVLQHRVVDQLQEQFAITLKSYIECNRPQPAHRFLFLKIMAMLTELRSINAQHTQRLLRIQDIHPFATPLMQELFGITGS

Oc1ccc(C2(c3ccc(O)cc3)c3ccccc3-c3ccccc32)cc1
inactive: [1] | [3] | [4] | [7] | [10] | [12]
active: [2] 17 µM | [5] 13.6 µM | [6] 13.6 µM | [8] 19.1 µM | [9] 17.6 µM | [11] 0.384 µM | [13] 0.906 µM | [14] 76.6 µM | [15] 67.8 µM

CCCCCCCCCCCCCCCC[N+](C)(C)C
active: [2] 48.7 µM | [3] 48.5 µM | [18] 100 µM | [19] 27.6 µM | [8] 26 µM | [10] 27.4 µM
not listed: [6] | [13] | [14] | [15]
inactive: all other assays above

CCC(C)c1cc([N+](=O)[O-])cc([N+](=O)[O-])c1OC(=O)C=C(C)C (configuration not stated)
active: [1] 8.06 µM | [2] 17.7 µM | [16] 57.3 µM | [18] 53.7 µM | [6] 27.2 µM | [10] 1.05 µM | [11] 1.6 µM | [13] 13.9 µM | [14] 10.3 µM | [15] 14.3 µM
inactive: [3] | [17] | [4] | [19] | [7] | [12] | [20]

O=[N+]([O-])c1cc(C(F)(F)F)c(Cl)c([N+](=O)[O-])c1Cl
active: [2] 5.43 µM | [18] 5.81 µM | [19] 11.1 µM | [9] 6.17 µM | [10] 8.34 µM | [13] 22.2 µM | [14] 21 µM | [15] 21.9 µM
not listed: [12] | [17] | [20]
inactive: all other assays above

ClCC(Cl)Cl
active: [11] 26.6 µM
not listed: [5] | [6] | [8] | [12] | [13] | [18] | [19]
inactive: all other assays above

CCCC=NO
not listed: [4] | [5] | [7] | [15]
inactive: all other assays above

O=C=Nc1ccccc1
inactive: [1] | [2] | [16] | [17] | [6] | [19] | [9] | [10] | [12]

Cc1ccc(N(SC(F)(Cl)Cl)S(=O)(=O)N(C)C)cc1
active: [4] 11.1 µM | [18] 18.5 µM | [6] 17 µM | [9] 17.3 µM | [15] 44.8 µM
not listed: [2] | [3] | [8] | [12]
inactive: all other assays above

CSc1nc(N=[N+]=[N-])nc(NC(C)C)n1
active: [10] 15.4 µM | [11] 14 µM
not listed: [3] | [6] | [7] | [12] | [13] | [16] | [19]
inactive: all other assays above
